Data on 40 molecules can be found in PubChem BioAssay (NCI).

About 83,000 compounds went through this panel and 20% of them were active in at least one assay; those are over-represented in the sample as a whole.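 Compound tested at a single concentration for 48 hours in 96-well plates; a percent growth value below 10 was scored as active.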 The source made the active and inactive calls.

This assay relates to NCI-H226 lung. The experiment in a line: NCI-60 one-dose screen, 48 h (100 = growth as untreated, 0 = no growth, -100 = all killed). The settings on record: 10 µM unless noted. The method, then:
Growth inhibition of the NCI-H226 human Non-Small Cell Lung tumor cell line is measured as a screen for anti-cancer activity. Cells are grown in 96 well plates and exposed to the test compound for 48 hours. Compounds are tested at a single concentration, which is 10^-5 M for most compounds. The reported endpoint is percent growth (GI% or GIPRCNT), where numbers from 0 - 100% represent growth inhibition, and numbers from -100% - 0 represent cell death. For example, a value of 40 represents 60% growth inhibition. A value of 0 means no net growth occurred over the course of the experiment. A value of -40 indicates 40% of cells at the beginning of the experiment died by the end of the experiment. A value of -100 means all cells are dead at the end of the experiment.
NCI-60 Human Tumor Cell Lines Screen was performed using the standard one-dose NCI protocol, which is described in more detail at https://dtp.cancer.gov/discovery_development/nci-60/default.htm.
Compounds with GIPRCNT values below 10 were considered active. Activity score was based on GIPRCNT using the following formula: […]
Score is 0 for GIPRCNT values of 100 or above, 50 for GIPRCNT values of 0, and 100 for GIPRCNT values of -100.
Take `COc1ccc2nc3cc([N+](=O)[O-])ccc3c(NNc3ccccc3)c2c1`: the growth is 63.8% (inactive).

For `COC(=O)[C@]1(C)CCC[C@]2(C)c3ccc(C(C)C)cc3C(=O)[C@@H](Br)[C@@H]12`, the growth was 81.7% (inactive). The result for `Cc1cc(=O)oc2cc(O)cc(O)c12` reads 97.7% (inactive). The result for `Cc1c(O)ccc(SC#N)c1C` reads 109% (inactive); that for `CC1=CC(=O)C=CC1(C)C(Cl)(Cl)Cl` (stereo not given), 95.2% (inactive). Turning to `Nc1ccc(C(=O)/C=C/c2ccccc2)cc1`, the growth is 105% (inactive). `CN1CCC(c2ccccc2)(c2ccccc2)C(=O)C1`: the growth was 67.7% (inactive). The result for `O=C(Nc1cccc(C(F)(F)F)c1)Oc1ccc(Cl)c2cccnc12` reads 86.3% (inactive); that for `O=C1/C(=C/c2ccccc2)CCC/C1=C\c1ccccc1`, 96% (inactive).

With `CCCCCCN(CCCCCC)CCCNc1nccc2ccccc12`, the growth is 42.9% (inactive). The result for `Cn1ccc(=Nc2ccc(NC(=O)c3ccc(N=c4ccn(C)c5ccc([N+](=O)[O-])cc45)cc3)cc2)cc1` reads 70% (inactive); that for `COc1cc(NCc2ccc3nc(N)nc(N)c3c2C)cc(OC)c1OC` (tested in a mixture with another compound), 47.5% (inactive). The result for `O=C(/C=C/C(Cl)(Cl)Cl)Nc1ccc(Cl)cc1` reads 106% (inactive); that for `CCCCCCCCCCCC[N+]1(CCCCCCCCCCCC)CCCC(C)C1` (stereo not given), -77% (active); that for `CCCCCCCCc1cc(Cl)c(O)c(Cl)c1`, 104% (inactive). The result for `c1ccc(-c2cccc(-c3ccccn3)n2)nc1` reads 4.69% (active); that for `O=C1C=CC(=O)N1c1ccc(O)cc1`, 101% (inactive). As to `Clc1ccc(-n2ncc3c(NCCCN4CCOCC4)ncnc32)cc1`, the growth was 91.8% (inactive).

On to `COc1cc2c(c(OC)c1OC)-c1ccc(NCc3ccccc3)c(=O)cc1[C@@H](NC(C)=O)CC2`, for which the growth is -12.4% (active). The result for `CCSc1nc2ccccc2o1` reads 106% (inactive); that for `CC12CCC(O)CC1=CCC1C2CCC2(C)C3=NN=CC3CC12` (stereo not given), 105% (inactive). On to `O=C1/C(=C\c2ccc([N+](=O)[O-])cc2)CS(=O)(=O)C/C1=C/c1ccc([N+](=O)[O-])cc1`, for which the growth was -67.2% (active). Under `O=C/C=C/c1ccc([N+](=O)[O-])cc1` stands 101% (inactive); under `c1ccc(C2NCCNC2c2ccccc2)cc1` (stereo not given), 99.5% (inactive); under `O=C1Nc2ccc(Br)cc2C1=O`, 93.3% (inactive). Under `O=C(/C(Cl)=N/O)c1ccc(-c2ccccc2)cc1` stands 88.7% (inactive); under `Oc1ccc(Cl)cc1Cc1cc(Cl)ccc1O`, 96.7% (inactive); under `NC1=C(Br)C(=O)c2ncccc2C1=O`, 90.4% (inactive). Under `Cc1cc(C(=O)c2ccc(Cl)cc2)ccc1O` stands 90.1% (inactive); under `CC(C)Nc1ccc(Nc2ccc(NC(C)C)cc2)cc1`, 51.8% (inactive). For the molecule `CC(=O)OC1CC2CCC1(C)C2(C)C` (stereo not given), the growth is 103% (inactive). Under `Fc1ccc(NCCS)cc1` stands 104% (inactive); under `S=C1SCN(Cc2cccs2)CN1Cc1cccs1`, 104% (inactive); under `CCCCCCCCCCCCCCCCCC[S+](C)CC` (stereo not given), 17.5% (inactive). Under `C=C(C(N)=O)C(N)C(=O)O` (stereo not given) stands 112% (inactive).

For the molecule `CC(C)(C)c1ccc(O)c(Br)c1`, the growth was 92.5% (inactive). The result for `O=C(Cc1nc2cc(Cl)c(Cl)cc2nc1CC(=O)c1cccnc1)c1cccnc1` reads 77.2% (inactive); that for `O=C1C=CC(=O)N1c1cccc2c1CCCC2`, 96.4% (inactive). As for `O=C(c1ccc(O)c(Br)c1)c1ccc(O)c(Br)c1`, the growth was 109% (inactive). Under `COc1ccc(C(Cn2ccnc2)Sc2ccc(Cl)c(Cl)c2)cc1` (stereo not given) stands 69.7% (inactive).
